The values below come from PubChem BioAssay (EPA / NIEHS).

Read-out in experiment [1]: Macrophage colony-stimulating factor (MCSF), CSF1 (gene 1435)
In words: BSK_hDFCGF_MCSF: BioMAP Diversity Plus: hDFCGF Assay for Macrophage colony-stimulating factor (MCSF) Biomarker Activity (AID 2283060). To be noted: primary human foreskin fibroblasts; actives raise or lower the signal. A digest of the protocol: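 ELISA read-out of M-CSF in human dermal foreskin fibroblast cultures, 24 h after chemical dosing; gain or loss of signal fitted bidirectionally relative to DMSO baseline.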

The nature of experiment [2]: BSK_hDFCGF_SRB: Viability Assessment in the BioMAP Diversity Plus: hDFCGF Assay (AID 2283061).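 Further: cells exposed to compound for 24 h before the read.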 The conditions noted are these: primary human foreskin fibroblasts. A digest of the protocol:
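Primary human foreskin fibroblasts; 24 h post-dose; fixed 10% TCA, stained 0.1% SRB, A560 read; total protein as overt cytotoxicity measure; curves fit bidirectionally vs DMSO control.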

Read-out in experiment [3]: TIMP metallopeptidase inhibitor 1 (TIMP1), TIMP1 (gene 7076)
In words: BSK_hDFCGF_TIMP1: BioMAP Diversity Plus: hDFCGF Assay for TIMP metallopeptidase inhibitor 1 (TIMP1) Biomarker Activity (AID 2283062). To be noted: primary human foreskin fibroblasts; actives raise or lower the signal. Summed up:
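ELISA readout of TIMP-1 from human dermal foreskin fibroblast cultures 24 h post-dosing. Curves were fitted in both directions against DMSO baseline, with SRB total-protein staining in parallel cultures as a cytotoxicity check.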

Read-out in experiment [4]: Monokine induced gamma interferon (MIG), CXCL9 (gene 4283)
Kind of experiment: BSK_hDFCGF_MIG: BioMAP Diversity Plus: hDFCGF Assay for Monokine induced gamma interferon (MIG) Biomarker Activity (AID 2283063). The conditions noted are these: primary human foreskin fibroblasts; actives raise or lower the signal. A digest of the protocol: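 Fibroblasts (human foreskin, primary) dosed, 24 h, MIG by ELISA; fit bidirectional vs DMSO.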

Read-out in experiment [5]: Vascular cell adhesion molecule 1 (VCAM1), VCAM1 (gene 7412)
In words: BSK_hDFCGF_VCAM1: BioMAP Diversity Plus: hDFCGF Assay for Vascular cell adhesion molecule 1 (VCAM1) Biomarker Activity (AID 2283065). To be noted: primary human foreskin fibroblasts; actives raise or lower the signal. A digest of the protocol:
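ELISA read-out of VCAM-1 on human skin fibroblasts, 24 h post-dose; gain or loss of signal fitted bidirectionally against DMSO baseline.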

Read-out in experiment [6]: Plasminogen activator inhibitor-1 (PAI1), SERPINE1 (gene 5054)
In words: BSK_hDFCGF_PAI1: BioMAP Diversity Plus: hDFCGF Assay for Plasminogen activator inhibitor-1 (PAI1) Biomarker Activity (AID 2283066). The conditions noted are these: primary human foreskin fibroblasts; actives raise or lower the signal. A digest of the protocol: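 Human foreskin fibroblasts in the hDFCGF system were dosed with compound for 24 h; PAI-1 was quantified by ELISA. Bidirectional curve fitting used DMSO as negative control and baseline.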

Read-out in experiment [7]: Intercellular Adhesion Molecule 1 (ICAM1), ICAM1 (gene 3383)
Kind of experiment: BSK_KF3CT_ICAM1: BioMAP Diversity Plus: KF3CT Assay for Intercellular Adhesion Molecule 1 (ICAM1) Biomarker Activity (AID 2283067). To be noted: primary human keratinocytes with fibroblasts; actives raise or lower the signal. A digest of the protocol:
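ELISA readout of ICAM-1; KF3CT human skin co-culture (keratinocytes + foreskin fibroblasts), 24 h post-dose; gain/loss fit vs DMSO baseline.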

Read-out in experiment [8]: Interferon-gamma inducible Protein 10 (IP10), CXCL10 (gene 3627)
In words: BSK_KF3CT_IP10: BioMAP Diversity Plus: KF3CT Assay for Interferon-gamma inducible Protein 10 (IP10) Biomarker Activity (AID 2283068). To be noted: primary human keratinocytes with fibroblasts; actives raise or lower the signal. A digest of the protocol: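 In a primary skin co-culture of keratinocytes and fibroblasts, IP-10 is quantified by ELISA at 24 h after dosing. SRB staining of parallel wells monitors overt toxicity. Curves are fitted both directions against DMSO.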

A short description of experiment [9]: BSK_KF3CT_SRB: Viability Assessment in the BioMAP Diversity Plus: KF3CT Assay (AID 2283069).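 Further: total protein by sulforhodamine B staining as a cytotoxicity measure; read 24 h after compound addition.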 The conditions noted are these: primary human keratinocytes with fibroblasts. Summed up:
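Human keratinocyte and foreskin fibroblast co-culture exposed to chemical for 24 h. Total protein measured in parallel cultures by 0.1% sulforhodamine B staining after 10% TCA fixation, read at 560 nm; bidirectional fit relative to DMSO.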

Read-out in experiment [10]: Interleukin-1 alpha (IL1a), IL1A (gene 3552)
In words: BSK_KF3CT_IL1a: BioMAP Diversity Plus: KF3CT Assay for Interleukin-1 alpha (IL1a) Biomarker Activity (AID 2283070). The conditions noted are these: primary human keratinocytes with fibroblasts; actives raise or lower the signal. A digest of the protocol:
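Primary human keratinocyte plus foreskin fibroblast co-culture, dosed and measured at 24 h in 96-well plates. IL-1a level quantified by ELISA; bidirectional fit relative to DMSO.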

Read-out in experiment [11]: TIMP metallopeptidase inhibitor 2 (TIMP2), TIMP2 (gene 7077)
In words: BSK_KF3CT_TIMP2: BioMAP Diversity Plus: KF3CT Assay for TIMP metallopeptidase inhibitor 2 (TIMP2) Biomarker Activity (AID 2283071). To be noted: primary human keratinocytes with fibroblasts; actives raise or lower the signal. A digest of the protocol:
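Human primary keratinocyte/foreskin fibroblast co-culture dosed with chemical and sampled at 24 h. TIMP-2 levels quantified by ELISA; bidirectional fitting against DMSO negative control as baseline.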

Read-out in experiment [12]: Transforming growth factor beta 1 (TGFb1), TGFB1 (gene 7040)
In words: BSK_KF3CT_TGFb1: BioMAP Diversity Plus: KF3CT Assay for Transforming growth factor beta 1 (TGFb1) Biomarker Activity (AID 2283072). The conditions noted are these: primary human keratinocytes with fibroblasts; actives raise or lower the signal. Summed up:
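Human keratinocyte plus foreskin fibroblast primary co-culture, dosed with chemical for 24 h. TGF-b1 quantified by ELISA. Activity fitted bidirectionally against DMSO negative control as baseline.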

Read-out in experiment [13]: C-C motif chemokine 2 (Homo sapiens) (UniProt P13500)
In words: BSK_KF3CT_MCP1: BioMAP Diversity Plus: KF3CT Assay for Monocyte Chemoattractant Protein 1 (MCP1/CCL2) Biomarker Activity (AID 2283073). The conditions noted are these: primary human keratinocytes with fibroblasts; actives raise or lower the signal. Summed up:
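KF3CT skin co-culture (keratinocytes/foreskin fibroblasts), 24 h post-dose; MCP-1 by ELISA; gain/loss of signal fit bidirectionally vs DMSO baseline.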

Read-out in experiment [14]: Matrix Metallopeptidase 9 (MMP9), MMP9 (gene 4318)
Kind of experiment: BSK_KF3CT_MMP9: BioMAP Diversity Plus: KF3CT Assay for Matrix Metallopeptidase 9 (MMP9) Biomarker Activity (AID 2283074). The conditions noted are these: primary human keratinocytes with fibroblasts; actives raise or lower the signal. Summed up: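 Human keratinocyte and foreskin fibroblast co-culture exposed to chemicals for 24 h; MMP9 biomarker measured by ELISA, bidirectional fitting relative to DMSO; cytotoxicity tracked by SRB total protein staining in parallel cultures.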

Read-out in another experiment: CD40, CD40 (gene 958)
Kind of experiment: BSK_LPS_CD40: BioMAP Diversity Plus: LPS Assay for CD40 Biomarker Activity (AID 2283076). To be noted: primary human HUVEC with PBMC; actives raise or lower the signal. Summed up: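 ELISA readout of CD40 in HUVEC/PBMC co-culture (BSK_LPS system), 24 h post-dosing; bidirectional curve fit, DMSO baseline; parallel SRB total-protein staining for cytotoxicity.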

Read-out in experiment [15]: E-selectin (Homo sapiens) (UniProt P16581)
In words: BSK_LPS_Eselectin: BioMAP Diversity Plus: LPS Assay for Eselectin Biomarker Activity (AID 2283077). The conditions noted are these: primary human HUVEC with PBMC; actives raise or lower the signal. A digest of the protocol: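 ELISA readout of E-selectin, 24 h post-dose, HUVEC + PBMC co-culture (LPS system). Gain or loss of signal vs DMSO baseline, bidirectional fit.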

Read-out in experiment [16]: Interleukin-8 (IL8), CXCL8 (gene 3576)
Kind of experiment: BSK_LPS_IL8: BioMAP Diversity Plus: LPS Assay for Interleukin-8 (IL8) Biomarker Activity (AID 2283078). The conditions noted are these: primary human HUVEC with PBMC; actives raise or lower the signal. A digest of the protocol: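 HUVEC + PBMC co-culture, LPS-activated; test chemicals dosed, IL-8 read by ELISA at 24 h. Bidirectional curve fit vs DMSO baseline (gain or loss of signal).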

Experiment [17] in a line: BSK_LPS_SRB: Viability Assessment in the BioMAP Diversity Plus: LPS Assay (AID 2283079).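 Further: total protein by sulforhodamine B absorbance as a cytotoxicity measure; measured one day after compound addition; fitted in both directions against DMSO so loss or gain of signal counts.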 To be noted: primary human HUVEC with PBMC. A digest of the protocol:
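HUVEC + PBMC co-culture, LPS-stimulated; compound 24 h. 10% TCA fix, 0.1% SRB stain, A560. Bidirectional fit vs DMSO.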

Read-out in experiment [18]: Matrix Metallopeptidase 1 (MMP1), MMP1 (gene 4312)
Kind of experiment: BSK_hDFCGF_MMP1: BioMAP Diversity Plus: hDFCGF Assay for Matrix Metallopeptidase 1 (MMP1) Biomarker Activity (AID 2283064). The conditions noted are these: primary human foreskin fibroblasts; actives raise or lower the signal. A digest of the protocol: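 Primary human foreskin fibroblasts exposed to chemicals for 24 h; MMP1 measured by ELISA. Cytotoxicity tracked by SRB staining in parallel cultures; bidirectional fit relative to DMSO.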

Read-out in experiment [19]: urokinase plasminogen activator (uPA), PLAU (gene 5328)
In words: BSK_KF3CT_uPA: BioMAP Diversity Plus: KF3CT Assay for urokinase plasminogen activator (uPA) Biomarker Activity (AID 2283075). The conditions noted are these: primary human keratinocytes with fibroblasts; actives raise or lower the signal. Summed up: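 Primary human keratinocyte/foreskin fibroblast co-culture exposed to chemical; uPA measured by ELISA at 24 h. Bidirectional fit versus DMSO, with parallel SRB total-protein staining for cytotoxicity.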

Calls of active or inactive are those of the source. How the source made its calls: active means hit-call score of the fitted dose curve at least 0.9, where 1 is the maximum; inactive means score below 0.9.

E-selectin (Homo sapiens), sequence (P16581 whole entry, looked up): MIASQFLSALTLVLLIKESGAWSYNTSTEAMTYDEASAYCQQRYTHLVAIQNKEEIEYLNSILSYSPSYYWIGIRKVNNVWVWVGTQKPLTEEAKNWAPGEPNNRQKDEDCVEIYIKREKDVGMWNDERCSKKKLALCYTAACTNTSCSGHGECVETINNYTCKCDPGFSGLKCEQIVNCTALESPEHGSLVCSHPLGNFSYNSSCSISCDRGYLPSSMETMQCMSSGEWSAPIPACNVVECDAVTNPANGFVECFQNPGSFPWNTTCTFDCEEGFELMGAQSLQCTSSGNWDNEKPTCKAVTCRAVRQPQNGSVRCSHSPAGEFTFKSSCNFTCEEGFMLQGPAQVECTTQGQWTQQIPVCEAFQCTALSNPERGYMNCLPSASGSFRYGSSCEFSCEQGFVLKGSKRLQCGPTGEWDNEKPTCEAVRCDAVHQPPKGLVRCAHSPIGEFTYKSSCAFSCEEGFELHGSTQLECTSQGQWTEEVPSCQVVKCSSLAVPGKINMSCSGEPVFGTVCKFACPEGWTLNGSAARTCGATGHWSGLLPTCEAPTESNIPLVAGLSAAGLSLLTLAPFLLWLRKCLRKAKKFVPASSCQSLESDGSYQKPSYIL

As a reminder, the AC50 is the midpoint of the concentration-response curve, whichever way the signal moves. As for `CCOP(=S)(OCC)SCn1nnc2ccccc2c1=O`, the AC50 in [1] was 20 µM (active). Further, the result in experiment [2], in experiment [3], in experiment [4], in experiment [5], in [6] and in [7] was inactive. Further, the result in experiment [8], in experiment [9], in experiment [10], in [11], in [12] and in [13] was inactive. Besides, the outcome in experiment [14] is “inactive”; with CD40, CD40 (gene 958), “inactive”; in [15], “inactive”; in experiment [16] it was “inactive”; in experiment [17], “inactive”.
For `O=C(O)C(Cl)Cl`, the result in experiment [1], in experiment [2], in experiment [3], in experiment [4], in experiment [18] and in [6] was inactive. Also, the result in experiment [7], in experiment [8], in [9], in experiment [10], in experiment [11] and in experiment [12] was inactive. In addition, the outcome is “inactive” in [13]; “inactive” in experiment [14]; “inactive” in experiment [19]; “inactive” with CD40, CD40 (gene 958); “inactive” in experiment [15]; “inactive” in experiment [16]. In [17], the outcome was inactive.
For the molecule `Cc1ccc(O)cc1C`, the result in experiment [1], in [2], in experiment [3], in experiment [4], in experiment [18] and in [6] was inactive. Also, the outcome in experiment [7], in experiment [8], in [9], in experiment [10], in [11] and in experiment [12] was inactive. The outcome in experiment [13] was “inactive”; in experiment [14] it was “inactive”; with CD40, CD40 (gene 958), “inactive”; in [15], “inactive”; in experiment [16], “inactive”; in experiment [17], “inactive”.
Turning to `CC(Cl)(Cl)C(=O)O`, the result in experiment [1], in experiment [2], in experiment [3], in experiment [4], in [18] and in [6] was inactive. Moreover, the outcome in [7], in experiment [8], in experiment [9], in experiment [10], in experiment [11] and in [12] was inactive. The outcome was “inactive” in [13]; “inactive” in experiment [14]; “inactive” in the experiment with CD40, CD40 (gene 958); “inactive” in experiment [15]; “inactive” in [16]; “inactive” in experiment [17].
